Screening data: PubChem BioAssay, National Center for Advancing Translational Sciences (NCATS)
Sampled rows, rich in hits. Any-hit rate of the full collection: about 6.5%.
FMDV antiviral: blocks foot and mouth disease virus; Potency, µM (titrated, usually from 57.9 µM), for the others: at the highest dose activity change, negative = inhibition, most hits filed as inhibitors; AID 1159524; FMDV antiviral cell-based qHTS; actives 1.2% (n = 410,000); calls by dose curve; tested in HEK293T cells; also: read-out not given here; potency is read from the fitted curve at half-maximal effect; nearly all actives have a fitted effect of over 45% in size
HCMV inh: inhibitors of human cytomegalovirus | HFF cells, HCMV-luciferase reporter, 72 h; hits give low values | activity change, negative = inhibition, % at 57.5 µM | actives 4.5% (n = 410,000) | AID 1259415; in the data active = activity change below about -60%; inconclusive = no clear call, values can overlap the other calls; inactive = above about -39%
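Compounds were evaluated in HFFs infected with an HCMV luciferase reporter virus (MOI 1 PFU/cell). Luciferase in lysates collected 72 h post infection served as the replication measure.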
Vaccinia Venus: inhibitors of vaccinia virus (Venus reporter); actives 0.46% (n = 330,000); Potency, µM (titrated, usually from 36.5 µM), for inactives: at the top dose activity change, negative = inhibition, most hits filed as inhibitors; Vaccinia virus Venus reporter expression, fluorescence; calls by dose curve; tested in A549 cells; also: potency is read from the fitted curve at half-maximal effect; nearly all actives have a fitted effect of over 30% in size
Marburg entry inh: inhibitors of Marburg virus binding or cell entry; Marburg virus pseudotyped entry inhibition, cell reporter; Potency, µM (series often up to 37.8 µM), for inactives: top-dose activity change, negative = inhibition, actives largely listed as inhibitors; actives 1.8% (n = 300,000); AID 540276; calls by dose curve; tested in HEK293 cells; also: potency is read from the fitted curve at half-maximal effect
VACV mCherry inh: vaccinia inhibition (mCherry reporter) | Vaccinia virus mCherry reporter infection, fluorescence | Potency, µM (doses to about 36.5 µM), for inactives: at the top dose activity change, negative = inhibition, hits mostly inhibitors | actives 0.63% (n = 310,000) | AID 720579; calls by dose curve; tested in A549 cells; also: potency is read from the fitted curve at half-maximal effect; nearly all actives have a fitted effect of over 35% in size
Lassa entry inh: inhibitors of Lassa virus binding or cell entry; Lassa virus pseudotype entry inhibition, cell reporter; Potency, µM (series often up to 37.9 µM), for the others: top-dose activity change, negative = inhibition, usual class: inhibitors; actives 1.2% (n = 300,000); AID 540256; calls by dose curve; tested in HEK293 cells; also: potency is read from the fitted curve at half-maximal effect; nearly all actives have a fitted effect of over 50% in size
* = called active by the depositor; i = inactive; ? = inconclusive; nt = no result given; [ ] = dose if it differs, or a comment. % is scaled to controls: 0 for no effect and ±100 for the full control effect.

SMILES	FMDV antiviral	HCMV inh	Vaccinia Venus	Marburg entry inh	VACV mCherry inh	Lassa entry inh
Cc1nn(-c2nnc(NC3CCCCC3)nn2)c(C)c1Br	11%	83	-19%	3.5µM*	-22%	?
COC(=O)c1ccc(CN2C(=O)[C@]3(OCCC=C[C@@H]3C)c3ccccc32)cc1	nt	nt	nt	13%[14.2 µM]	nt	nt
C1=Cc2ccccc2/C1=C/c1ccc2c(c1)OCO2	nt	nt	-5%	nt	-14%	nt
CCSc1ncc(Cl)c(C(=O)N2CCN(c3ccc(OC)cc3)CC2)n1	-10%	-13	-15%	-8%[46.1 µM]	-14%	1%[46.1 µM]
COc1ccc(N(C(=O)c2snc(C(N)=O)c2N)C(C(=O)NC2CCCCC2)c2ccc(C)o2)cc1 (configuration not stated)	-15%	-70*	-14%	?	-17%	?
CSc1ccccc1OCc1cc(C(=O)NC(C)c2cnn(C)c2)no1 (configuration not stated)	10%	71	-15%	17%	-21%	7%
Cc1ccc(-c2nnc(-c3ccccc3)c(-c3ccccc3)n2)cc1	-5%	?	-7%	0%	i	-20%
COc1ccc(S(=O)(=O)c2nnn(-c3ccc(C(C)C)cc3)c2C)cc1	?	-28	?	12%[46.1 µM]	-27%	6%[46.1 µM]
CN(Cc1ccccc1)C1=CC(=[N+]2CCCCC2)CC(C)(C)C1	?	-77*	-21%[7.34 µM]	nt	i[7.34 µM]	nt
CC(=O)Nc1ccc(S(=O)(=O)N2CCC(c3nnnn3-c3ccccc3)CC2)cc1	?	-19	-10%	?	-6%	-9%[46.1 µM]
Cc1ccc(C2CC(c3ccccc3)=NN2C(=S)Nc2ccccc2)o1 (configuration not stated)	-16%	-4	?	?	nt	4µM*
O=c1c2oc3ccccc3c2n(Cc2cccc(C(F)(F)F)c2)c(=O)n1Cc1ccc2c(c1)OCO2	0%	-23	-4%	nt	1%	1%[46.1 µM]
Cc1ccc(C(=O)N/C(=C\c2ccc(-c3ccc(Br)cc3)o2)C(=O)NCCCN(C)C)cc1	?	-101*	nt	nt	nt	nt
CCN(C(=O)CCc1nc(-c2ccc(C)cc2)no1)c1cccc(C(F)(F)F)c1	-20%	9	-14%	?	-16%	-12%[46.1 µM]
CCCN(CCC)CCCNC(=O)c1cc2c(=O)n(CC)c3ccccc3c2s1	14%	159	-14%	10µM*	-14%	?
COc1ccccc1N(C(=O)c1snc(C(N)=O)c1N)C(C(=O)NC1CCCC1)c1ccc2ncccc2c1 (configuration not stated)	18%	-88*	-14%	?	-3%	?
COc1ccc(OCC(=O)Nc2ccc(S(=O)(=O)N3CCOCC3)cc2)cc1	-11%	5	-13%	?	i	-12%
COc1ccc(C(=O)NCC(=O)OCC(=O)c2ccc3ccccc3c2)cc1	nt	nt	-14%	nt	-17%	nt
Cc1ccccc1Oc1nc2c(C)cccn2c(=O)c1/C=C(\C#N)C(=O)Nc1c(C)n(C)n(-c2ccccc2)c1=O	32µM*	77	-8%	?	i	?
CCCCNC(=O)c1nc2cc(C)c(C)cc2nc1-c1cccc(C(F)(F)F)c1	nt	-94*	nt	nt	nt	nt
CC(C)(C)c1ccc(O)c(N=Cc2c(O)ccc3ccccc23)c1	-24%	-92*	-26%	?	?	?
COc1ccc(NC(=O)c2cc(S(=O)(=O)NCCC3=CCCCC3)ccc2F)cc1	-8%	-80*	-30%	nt	?	?
O=C(c1cn(-c2ccccc2)nc1-c1cccc(Br)c1)N1CCOCC1	4%	-63*	-13%	?	-4%	1%
COc1cccc(/C=N/NC(=O)c2cc(-c3cccn3C)n[nH]2)c1O	3%	?	?	8.9µM*	4µM*	2.2µM*
COc1ccc2[nH]c(=O)c3c(c2c1)OC(C)(C)C=C3	-24%	-96*	11µM*	-6%	13µM*	-14%
O=C(c1ccoc1)N1CCCC(N2CCN(c3ccc(F)cc3)CC2)C1 (configuration not stated)	-19%	-12	nt	nt	nt	nt
Cn1cnnc1Sc1ccc(C(=O)OCC(=O)Nc2ccccc2)cc1[N+](=O)[O-]	?	-3	nt	-1%	nt	3%
CCC[C@H]1[C@H](N(C)Cc2cccs2)CC[C@@]23CCCN2C(=O)CCC[C@@H]13	nt	-5	nt	nt	nt	nt
